# In PubChem BioAssay AID1224897 (Sanford-Burnham Center for Chemical Genomics, 2016):
# The list shows a part of the results. Activity calls are given as the source filed them. How the calls were made is not given here.
# Biological target: Hepatocyte nuclear factor 4-alpha (Homo sapiens) (UniProt P41235)
# Assay: HNF4-alpha DNA association modulation retest – biochemical, fluorescence polarization, FITC-DNA, confirmation (AID 1224897)
# Settings: HNF4A-FITC DNA binding, 1 h, at 12.5 µM, hits give high values
# Chain of Hepatocyte nuclear factor 4-alpha (Homo sapiens) (P41235 whole entry, looked up): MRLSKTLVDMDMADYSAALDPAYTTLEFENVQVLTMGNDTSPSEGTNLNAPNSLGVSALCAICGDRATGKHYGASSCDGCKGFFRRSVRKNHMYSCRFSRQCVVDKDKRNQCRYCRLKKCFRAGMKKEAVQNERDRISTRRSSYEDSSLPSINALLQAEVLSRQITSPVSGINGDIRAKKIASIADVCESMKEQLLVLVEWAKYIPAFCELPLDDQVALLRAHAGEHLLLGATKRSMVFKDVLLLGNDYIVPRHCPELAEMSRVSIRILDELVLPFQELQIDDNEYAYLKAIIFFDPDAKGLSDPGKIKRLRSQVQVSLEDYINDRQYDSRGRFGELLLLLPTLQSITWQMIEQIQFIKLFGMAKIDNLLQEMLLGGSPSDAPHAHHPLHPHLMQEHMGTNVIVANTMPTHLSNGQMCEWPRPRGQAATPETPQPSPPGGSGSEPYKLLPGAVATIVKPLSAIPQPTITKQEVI
compound,measurement,value
COc1ccccc1N=Nc1c(O)[nH]c(=S)[nH]c1=O,activity change,112% (active)
